Bioassay records as filed in PubChem.
Compounds with a hit are over-represented: about 8.3% of the library has one in this group of screens.
HCMV inh = qHTS Assay for inhibitors of the human cytomegalovirus (HCMV); HFF cells, HCMV-luciferase reporter, 72 h; stronger effect = lower value; activity change, negative = inhibition, % at 57.5 µM; 4.5% of 410,000 active; AID 1259415, 2018; in the data active = activity change below about -60%; inconclusive = no clear call, values can overlap the other calls; inactive = above about -39%
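Screen run at 2 compound doses on HFFs infected with reporter HCMV, MOI 1 PFU/cell. Luciferase activity from cell lysates at 72 h post infection gave inhibition relative to buffer-only and Salinomycin wells.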
HCV inhibitor = qHTS Assay for Inhibitors of Hepatitis C Virus (HCV); Potency, µM (top dose mostly 41.8 µM), for inactives: top-dose activity change, negative = inhibition, hits mostly inhibitors; Huh7.5.1 HCVcc-Cre infection, luciferase reporter, 44 h; AID 651820, 2012; 3.4% of 340,000 active; also: potency is read from the fitted curve at half-maximal effect
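Seed cells (1,000/well) for 4 h; treat with compound and infect with HCVcc-Cre, moi about 0.5. Incubate 44 h, then detect luciferase activity.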
Marburg entry inh = qHTS for inhibitors of binding or entry into cells for Marburg Virus | Marburg virus pseudotyped entry inhibition, cell reporter | Potency, µM (titrated, usually from 37.8 µM), without a hit: at the top dose activity change, negative = inhibition, hits mostly inhibitors | 1.8% of 300,000 active | AID 540276, 2011; calls by dose curve; tested in HEK293 cells; also: potency is read from the fitted curve at half-maximal effect
Lassa entry inh = qHTS for Inhibitors of binding or entry into cells for Lassa Virus; Lassa virus pseudotype entry inhibition, cell reporter; Potency, µM (titrated, usually from 37.9 µM), inactives show at the highest dose activity change, negative = inhibition, actives largely listed as inhibitors; 1.2% of 300,000 active; AID 540256, 2011; calls by dose curve; tested in HEK293 cells; also: potency is read from the fitted curve at half-maximal effect; nearly all actives have a fitted effect of over 50% in size
Giardia FBPA inh = qHTS Assay for Inhibitors of Fructose-1,6-bisphosphate Aldolase from Giardia Lamblia. A8B2U2. AID 2451, 2010. 0.71% of 290,000 active. Potency, µM (titrated, usually from 59.6 µM), for inactives: at the top dose activity, negative = inhibition, most hits filed as inhibitors. purified Giardia FBPA; also: potency is read from the fitted curve at half-maximal effect; nearly all actives have a fitted effect of over 55% in size
Target sequence (A8B2U2 whole entry, looked up): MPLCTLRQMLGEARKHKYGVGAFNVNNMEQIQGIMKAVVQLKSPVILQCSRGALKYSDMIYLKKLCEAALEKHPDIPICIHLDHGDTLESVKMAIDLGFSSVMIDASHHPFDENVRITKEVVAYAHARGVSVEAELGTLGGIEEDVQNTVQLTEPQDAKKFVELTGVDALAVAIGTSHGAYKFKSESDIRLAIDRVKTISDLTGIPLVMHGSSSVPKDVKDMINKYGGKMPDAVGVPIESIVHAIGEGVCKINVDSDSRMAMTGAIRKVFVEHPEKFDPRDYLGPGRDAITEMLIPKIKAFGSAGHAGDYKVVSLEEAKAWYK
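40 nM FBPA preincubated 10 min at RT with compound (up to 57.5 uM final), then substrate plus GAPDH/TPI/NAD/arsenate coupling and diaphorase/resazurin added. Fluorescence read after 20 min at RT, 525/598 nm.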
FMDV antiviral = High Throughput Screening for Foot and Mouth Disease Virus Antivirals. Potency, µM (top dose mostly 57.9 µM), without a hit: at the top dose activity change, negative = inhibition, most hits filed as inhibitors. 1.2% of 410,000 active. FMDV antiviral cell-based qHTS; calls by dose curve; tested in HEK293T cells; also: read-out not given here; potency is read from the fitted curve at half-maximal effect; nearly all actives have a fitted effect of over 45% in size
* = called active by the depositor; ? = inconclusive; · = not tested or not shown; [ ] = another dose, or the depositor's remark. Unless noted, calls follow the shape of the dose curve; as a rule, active = well fitted curve in the direction sought with a large enough effect; inconclusive = small, poorly fitted or top-dose-only effect, or another doubt; inactive = no such curve, though single readings can be large; an effect the other way counts as inactive or inconclusive. % is scaled to controls: 0 for no effect and ±100 for the full control effect.

SMILES	HCMV inh	HCV inhibitor	Marburg entry inh	Lassa entry inh	Giardia FBPA inh	FMDV antiviral
Nc1c(S(=O)(=O)c2cccs2)c2nc3ccccc3nc2n1/N=C/c1cccc(O)c1	-102.7*	7.94µM*	?	?	0.1%	39.8µM*
CCC1(C)Cc2c(sc3nnn(Cc4ccccc4Cl)c(=O)c23)CO1 (stereo unspecified)	-60.1*	?	?	?	2.3%	0.0%
CCc1c(C)sc2c1CCN(C(=O)Nc1ccc(F)c(Cl)c1)C2c1ccc(F)cc1 (stereo unspecified)	-103.7*	·	·	?	·	39.8µM*
C#CCN(C[C@@H]1[C@@H](OC(=O)NC2CC2)[C@@H](OC(=O)NC2CC2)Cn2c(=O)n(CCCCCC)c(=O)n21)S(=O)(=O)c1ccc(C)cc1	-8.4	·	·	·	·	?
CNCCc1c[nH]c2ccccc12	·	10.3%	·	·	12.3%	-27.3%
Cn1c(=O)c2cc(NC(=S)NC3CCCCC3)ccc2n1Cc1cccc(C(F)(F)F)c1	-70.5*	·	·	·	·	8.0%
COc1cc2c(cc1OC)C(c1ccc(Cl)cc1)=NCC2	17.5	-6.5%	·	·	4.0%	-12.8%
COc1ccc(-c2nc3n(n2)C(c2ccccc2OC)C(C(=O)Nc2cccnc2)=C(C)N3)cc1 (stereo unspecified)	2.8	·	?	?	·	-25.8%
CC(=O)N1CCCC1c1nc2ccccc2n1Cc1ccccc1C (stereo unspecified)	17.4	·	?	?	·	-3.7%
COc1cc2c(cc1OC)C(C)=NCC2	0.0	-4.6%	·	·	2.5%	?
c1cnc(N2CCN(c3nc4ccccc4n4cnnc34)CC2)nc1	-6.8	-15.9%	5.8%	3.6%	6.6%	9.1%
Cn1c(=O)oc2cc(S(=O)(=O)N3CCCC(C(=O)N4CCN(c5cccc(Cl)c5)CC4)C3)ccc21 (stereo unspecified)	?	·	-16.4%[46.1 µM]	2.5%[46.1 µM]	·	25.1µM*
COc1ccc2[nH]c(C)c(CCNC(=S)Nc3cccc(C)c3)c2c1	?	-23.8%[8.37 µM]	?	?	-2.2%	6.7%
Nc1nonc1-n1nnc(C(=O)N/N=C/c2ccc(O)cc2)c1CN1CCCCCC1	-61.1*	10.9%	·	·	·	-13.9%
CCC/C=C(\CCC)C(NS(=O)(=O)c1ccc(Cl)cc1)c1ccccc1 (stereo unspecified)	·	·	·	·	-3.1%	·
Oc1cccc2ccc[n+](CC(O)Cn3c4ccccc4c4ccccc43)c12 (stereo unspecified)	-21.4	22.4µM*	?	?	?	0.0%
C=CCn1c(C)cc(C(=O)CSc2nc3ccccc3c(=O)[nH]2)c1C	-36.6	7.4%	?	?	-16.3%	?
CCOCc1c(C(=O)NC2=Nc3ccccc3NC(CC)=C2C(=O)OCC)oc2ccccc12	?	?	?	?	-11.9%	-19.5%
CC(=O)Nc1ccc(C2=NNC(=Nc3ccc(S(=O)(=O)N4CCOCC4)cc3)SC2)cc1	-35.9	?	11.2µM*	?	-21.0%	-8.5%
CC1CCN(c2nc3ccc(C(=O)N4CCN(Cc5ccccc5)CC4)cc3s2)CC1	?	11.2µM*	-2.5%	·	1.1%	?
Cc1c(C(=O)N2CCCC2)oc2c1-c1nn(CC(=O)NCc3ccccc3F)cc1CC2	-64.5*	·	·	-12.4%[46.1 µM]	·	3.6%
Cc1cccc(CNCCc2c[nH]c3ccccc23)c1	-99.2*	?	10µM*	?	-4.8%	0.8%
Cc1ccc(-n2nnnc2SCc2nnc(-c3ccccc3Br)o2)c(C)c1	-63.7*	?	?	?	5.7%	·
CCCCOc1cccc(-c2nnc(NC(=O)CSc3ccc(C)cc3)s2)c1	-86.4*	13.2%	1.6%	0.316µM*	0.2%	-10.9%
NS(=O)(=O)C#Cc1ccccc1	·	·	?	5.8µM*	8.9%	?
SMILES	HCMV inh	HCV inhibitor	Marburg entry inh	Lassa entry inh	Giardia FBPA inh	FMDV antiviral
O=C(CNC(=O)c1cccs1)N/N=C/c1c(F)cccc1Cl	-60.0*	5.4%	18.6%	12.0%	·	-3.9%
COc1ccc(/C(N)=N/OC(=O)c2c(-c3ccccc3Cl)noc2C)cc1OC	-79.5*	12.6µM*	?	?	·	0.4%
CC(=O)c1c(C(C)=O)c(C)n(Cc2ccc(Cl)cc2)c1C	-70.7*	?	?	-21.2%	4.4%	?
CCOP(=O)(OCC)c1nc(-c2ccc(C)cc2)oc1NCc1ccccc1	-60.6*	-21.8%	?	-15.2%	0.7%	-2.7%
COc1ccc(CN2CCCC(C(=O)c3cccc(Cl)c3)C2)cc1 (stereo unspecified)	-14.0	-4.6%	·	·	6.1%	-19.2%
COC(=O)N[C@@H](C=Cc1ccccc1)[C@@H](C)[N+](=O)[O-]	·	·	2.4%[14.2 µM]	·	·	·
CCOc1ccc(C2=Nn3c(nnc3-c3ccccc3)SC2)cc1Cl	-102.0*	-16.4%	?	2.9%	0.2%	11.1%
O=C(Cc1c(F)cccc1Cl)Nc1cccc(S(=O)(=O)NC2=NCCCCC2)c1	-2.7	-19.4%	-1.8%	?	·	7.1%
CC(=O)NCC1CCCN(C(=O)c2oc3c(F)cccc3c2C)C1 (stereo unspecified)	-100.8*	-2.0%	·	·	-1.0%	18.7%
CCOc1ccc(N2C(=O)CCC2=O)cc1	67.1	-1.9%	22.1%	3.5%	0.8%	-13.3%
COc1ccc(-c2nnc3n2N=C(c2cc(OC)ccc2OC)CS3)cc1	·	·	·	·	7.5%	·
CCCC[C@H](NC(C)=O)C(=O)N[C@H]1CC(=O)NCCCC[C@@H](C(N)=O)NC(=O)[C@H](Cc2c[nH]c3ccccc23)NC(=O)[C@H](CCCN=C(N)N)NC(=O)[C@@H](Cc2ccccc2)NC(=O)[C@H](Cc2cnc[nH]2)NC1=O	·	·	·	·	2.7%	·
CN(C)CCNc1nc(-c2ccco2)c2c(c1C#N)CC(C)(C)OC2	-100.4*	?	-17.7%	2.2%	0.1%	-12.1%
CCOC(=O)c1cc([N+](=O)[O-])cc([N+](=O)[O-])c1Sc1ncnc2nc[nH]c12	14.7	?	?	1.41µM*	·	22.4µM*
CC(C)(NS(=O)(=O)OCC(Cl)(Cl)Cl)c1ccccc1	?	6.4%	·	·	2.1%	11.1%
COc1ccc2nc(NC(=O)C3CC(=O)N(c4ccc5c(c4)OCCO5)C3)sc2c1 (stereo unspecified)	-20.1	13.2%	5.6%	16.8%	·	2.5%
Cc1ccc(C)c(OC2=NS(=O)(=O)c3ccccc32)c1	19.6	-7.5%	-39.5%[46.1 µM]	0.2%[46.1 µM]	2.5%	35.5µM*
COc1ccc(N2C(=O)/C(=C/c3ccc(C)o3)C(=O)NC2=S)c(OC)c1	11.2	4.9%	·	·	-26.8%	20µM*
c1csc(CNc2nc(-c3ccc4c(c3)OCO4)nc3ccccc23)c1	·	·	·	·	-26.7%	-11.1%
CC(=O)N1CCN(CC(=O)Nc2cc([N+](=O)[O-])ccc2Cl)CC1	0.5	18.8%	5.2%[46.1 µM]	·	-1.9%	-9.5%
